PubChem BioAssay (NCATS)
Records with an inconclusive call do not appear. Where a call stands in place of a potency, no number is given. Active and inactive are the calls of the source. The call rests on the fitted dose curve.

Assay: Primary qHTS for inhibitors of MERS-S pseudo-typed particle cell entry (AID 1479149); further: nearly all actives have a fitted effect of over 60% in size
Conditions: MERS-S pseudotyped particle entry, luciferase; series mostly up to 57.1 µM
For `C[C@@H]1CCN(C(=O)[C@H](CCCN=C(N)N)NS(=O)(=O)c2cccc3c2NC[C@H](C)C3)[C@@H](C(=O)O)C1`, the Potency was “inactive”.
For `CC(=O)OCC(=O)[C@@]12N=C(C)O[C@@H]1C[C@H]1[C@@H]3CCC4=CC(=O)C=C[C@]4(C)[C@H]3[C@@H](O)C[C@@]12C`, the Potency was “inactive”.
In the case of `CCCSS/C(CCO)=C(\C)N(C=O)Cc1cnc(C)nc1N`, the Potency is reported as “inactive”.
For `O=C(NN1CCCC1)NS(=O)(=O)c1ccc(Cl)cc1`, the Potency was “inactive”.
For `COc1cc(O)c(C(=O)c2ccccc2)cc1S(=O)(=O)O`, the Potency was “inactive”.
With `CCOC(=O)NNc1nncc2ccccc12` the Potency was “inactive”.
In the case of `Oc1ccc(CCNCCCCCCNCCc2ccccc2)cc1O`, the Potency is reported as “inactive”.
In the case of `CNC(=O)c1cnn(-c2nc(N)c3ncn([C@@H]4O[C@H](CO)[C@@H](O)[C@H]4O)c3n2)c1`, the Potency is reported as “inactive”.
In the case of `OC[C@@H](O)[C@H](O)[C@H](O)[C@@H](O)CO`, the Potency is reported as “inactive”.
For `CC(C)(Oc1ccc(CCNC(=O)c2ccc(Cl)cc2)cc1)C(=O)O`, the Potency was “inactive”.
For `O=Cc1ccccc1C=O`, the Potency was “inactive”.
With `Cc1ncc(CSSCc2cnc(C)c(O)c2CO)c(CO)c1O` the Potency was “inactive”.
With `C[C@H]1COc2c(C3(N)CC3)c(F)cc3c(=O)c(C(=O)O)cn1c23` the Potency was “inactive”.
For `Nc1c(CC(=O)O)cccc1C(=O)c1ccc(Br)cc1`, the Potency was “inactive”.
In the case of `FC(F)(F)C(Cl)Br` (stereo not drawn), the Potency is reported as “inactive”.
For `Cc1c(F)cc2c(=O)c(C(=O)O)cn3c2c1CCC3C` (stereo not drawn), the Potency was “inactive”.
For `C[C@@H]1C[C@H]2[C@@H]3CCC4=CC(=O)C=C[C@]4(C)[C@@]3(F)[C@@H](O)C[C@]2(C)[C@H]1C(=O)CO`, the Potency was “inactive”.
For `Oc1cc(O)c2c(c1)O[C@H](c1ccc(O)c(O)c1)[C@H](O)C2`, the Potency was “inactive”.
For `CC1(C)OC[C@@H](COC(=O)CCc2ccc(OC[C@@H](O)CNCCNC(=O)N3CCOCC3)cc2)O1`, the Potency was “inactive”.
In the case of `C[C@]12CC[C@@H]3c4ccc(O)cc4CC[C@H]3[C@@H]1C[C@@H](O)[C@@H]2O`, the Potency is reported as “inactive”.
In the case of `Nc1ccc(S(=O)(=O)Nc2nccs2)cc1`, the Potency is reported as “inactive”.
For `C[C@H](CCC(=O)O)[C@H]1CC[C@H]2[C@@H]3C(=O)C[C@@H]4CC(=O)CC[C@]4(C)[C@H]3CC(=O)[C@]12C`, the Potency was “inactive”.
With `C#C[C@]1(O)CC[C@H]2[C@@H]3CCc4cc(OC)ccc4[C@H]3CC[C@@]21C` the Potency was “inactive”.
In the case of `O=C(O)COC(=O)Cc1ccccc1Nc1c(Cl)cccc1Cl`, the Potency is reported as “inactive”.
With `c1ccc(CN(CC2=NCCN2)c2ccccc2)cc1` the Potency was “inactive”.
With `CC(C(=O)O)c1ccc2c(c1)Cc1cccnc1O2` (stereo not drawn) the Potency was “inactive”.
With `CO[C@]1(NC(=O)CSC(F)F)C(=O)N2C(C(=O)O)=C(CSc3nnnn3CCO)CO[C@H]21` the Potency was “inactive”.
For `NCCc1ccc(O)c(O)c1`, the Potency was “inactive”.
In the case of `CC(=O)N[C@H]1[C@H]([C@H](O)[C@H](O)CO)OC(C(=O)O)=C[C@@H]1N=C(N)N`, the Potency is reported as “inactive”.
In the case of `O=C1C(c2[nH]c3ccccc3c2O)=Nc2ccccc21`, the Potency is reported as “inactive”.
For `COc1ccc(CN(CCN(C)C)c2ncccn2)cc1`, the Potency was “inactive”.
With `Nc1nc2ncc(CNc3ccc(C(=O)N[C@@H](CCC(=O)O)C(=O)O)cc3)nc2c(=O)[nH]1` the Potency was “inactive”.
In the case of `C/C=C/c1ccc(OC)cc1`, the Potency is reported as “inactive”.
In the case of `NC(=O)CC[C@@H](N)C(=O)O`, the Potency is reported as “inactive”.
In the case of `CCCCCOc1ccc(C2SC(=O)NC2=O)cc1OCC` (stereo not drawn), the Potency is reported as “inactive”.
For `CC[N+](CC)(CC)CCOC(=O)C(C1CCCC1)C1CCCC1`, the Potency was “inactive”.
With `NCCNC(=O)c1ccc(Cl)cn1` the Potency was “inactive”.
For `OC1C(O)C(O)C(O)C(O)C1O` (stereo not drawn), the Potency was “inactive”.

Assay: Primary qHTS for Vero E6 cytotoxicity: counterscreen for inhibitors of SARS-S pseudo-typed particle cell entry (AID 1479150)
Conditions: cell viability; series mostly up to 57.1 µM
In the case of `C[C@@H]1CCN(C(=O)[C@H](CCCN=C(N)N)NS(=O)(=O)c2cccc3c2NC[C@H](C)C3)[C@@H](C(=O)O)C1`, the Potency is reported as “inactive”.
With `CC(=O)OCC(=O)[C@@]12N=C(C)O[C@@H]1C[C@H]1[C@@H]3CCC4=CC(=O)C=C[C@]4(C)[C@H]3[C@@H](O)C[C@@]12C` the Potency was “inactive”.
In the case of `CCCSS/C(CCO)=C(\C)N(C=O)Cc1cnc(C)nc1N`, the Potency is reported as “inactive”.
For `O=C(NN1CCCC1)NS(=O)(=O)c1ccc(Cl)cc1`, the Potency was “inactive”.
For `COc1cc(O)c(C(=O)c2ccccc2)cc1S(=O)(=O)O`, the Potency was “inactive”.
In the case of `CCOC(=O)NNc1nncc2ccccc12`, the Potency is reported as “inactive”.
With `Oc1ccc(CCNCCCCCCNCCc2ccccc2)cc1O` the Potency was “inactive”.
For `C[N+]1(CC2COC(c3ccccc3)(C3CCCCC3)O2)CCCCC1` (stereo not drawn), the Potency was “inactive”.
For `CNC(=O)c1cnn(-c2nc(N)c3ncn([C@@H]4O[C@H](CO)[C@@H](O)[C@H]4O)c3n2)c1`, the Potency was “inactive”.
In the case of `OC[C@@H](O)[C@H](O)[C@H](O)[C@@H](O)CO`, the Potency is reported as “inactive”.
With `CC(C)(Oc1ccc(CCNC(=O)c2ccc(Cl)cc2)cc1)C(=O)O` the Potency was “inactive”.
With `O=Cc1ccccc1C=O` the Potency was “inactive”.
With `Cc1ncc(CSSCc2cnc(C)c(O)c2CO)c(CO)c1O` the Potency was “inactive”.
In the case of `C[C@H]1COc2c(C3(N)CC3)c(F)cc3c(=O)c(C(=O)O)cn1c23`, the Potency is reported as “inactive”.
With `Nc1c(CC(=O)O)cccc1C(=O)c1ccc(Br)cc1` the Potency was “inactive”.
For `FC(F)(F)C(Cl)Br` (stereo not drawn), the Potency was “inactive”.
With `Cc1c(F)cc2c(=O)c(C(=O)O)cn3c2c1CCC3C` (stereo not drawn) the Potency was “inactive”.
For `C[C@@H]1C[C@H]2[C@@H]3CCC4=CC(=O)C=C[C@]4(C)[C@@]3(F)[C@@H](O)C[C@]2(C)[C@H]1C(=O)CO`, the Potency was “inactive”.
In the case of `Oc1cc(O)c2c(c1)O[C@H](c1ccc(O)c(O)c1)[C@H](O)C2`, the Potency is reported as “inactive”.
In the case of `CC1(C)OC[C@@H](COC(=O)CCc2ccc(OC[C@@H](O)CNCCNC(=O)N3CCOCC3)cc2)O1`, the Potency is reported as “inactive”.
In the case of `C[C@]12CC[C@@H]3c4ccc(O)cc4CC[C@H]3[C@@H]1C[C@@H](O)[C@@H]2O`, the Potency is reported as “inactive”.
In the case of `Nc1ccc(S(=O)(=O)Nc2nccs2)cc1`, the Potency is reported as “inactive”.
In the case of `C[C@H](CCC(=O)O)[C@H]1CC[C@H]2[C@@H]3C(=O)C[C@@H]4CC(=O)CC[C@]4(C)[C@H]3CC(=O)[C@]12C`, the Potency is reported as “inactive”.
For `C#C[C@]1(O)CC[C@H]2[C@@H]3CCc4cc(OC)ccc4[C@H]3CC[C@@]21C`, the Potency was “inactive”.
In the case of `O=C(O)COC(=O)Cc1ccccc1Nc1c(Cl)cccc1Cl`, the Potency is reported as “inactive”.
In the case of `c1ccc(CN(CC2=NCCN2)c2ccccc2)cc1`, the Potency is reported as “inactive”.
In the case of `CC(C(=O)O)c1ccc2c(c1)Cc1cccnc1O2` (stereo not drawn), the Potency is reported as “inactive”.
For `CCOC(=O)C1=C[C@]2(CC)CCCN3CCc4c(n1c1ccccc41)[C@@H]32`, the Potency was “inactive”.
For `CO[C@]1(NC(=O)CSC(F)F)C(=O)N2C(C(=O)O)=C(CSc3nnnn3CCO)CO[C@H]21`, the Potency was “inactive”.
For `NCCc1ccc(O)c(O)c1`, the Potency was “inactive”.
For `CC(=O)N[C@H]1[C@H]([C@H](O)[C@H](O)CO)OC(C(=O)O)=C[C@@H]1N=C(N)N`, the Potency was “inactive”.
With `O=C1C(c2[nH]c3ccccc3c2O)=Nc2ccccc21` the Potency was “inactive”.
For `COc1ccc(CN(CCN(C)C)c2ncccn2)cc1`, the Potency was “inactive”.
In the case of `Nc1nc2ncc(CNc3ccc(C(=O)N[C@@H](CCC(=O)O)C(=O)O)cc3)nc2c(=O)[nH]1`, the Potency is reported as “inactive”.
In the case of `C/C=C/c1ccc(OC)cc1`, the Potency is reported as “inactive”.
With `NC(=O)CC[C@@H](N)C(=O)O` the Potency was “inactive”.
With `CCCCCOc1ccc(C2SC(=O)NC2=O)cc1OCC` (stereo not drawn) the Potency was “inactive”.
For `CC[N+](CC)(CC)CCOC(=O)C(C1CCCC1)C1CCCC1`, the Potency was “inactive”.
With `NCCNC(=O)c1ccc(Cl)cn1` the Potency was “inactive”.
For `OC1C(O)C(O)C(O)C(O)C1O` (stereo not drawn), the Potency was “inactive”.
